Drawing on ChEMBL document CHEMBL4513216, “Probing the Open Global Health Chemical Diversity Library for Multistage-Active Starting Points for Next-Generation Antimalarials” (ACS Infect Dis, 2020), this text covers INHIBITION for 67 molecules.

Screen size: about 69,000 compounds; about 8,600 (12%) showed an effect of 50% or more. For the sample, strong results were picked, then their nearest neighbours and some compounds at random.

The subject of this experiment is Plasmodium berghei. In words: Screen against P. berghei liver stage (PbLuc), transformed with Luciferase, at 10uM. In kind it is functional, HepG2. The following applies: tested at 10 uM.
On to `Cn1c(=O)n(C)c2nc(Br)c(CC(=O)c3ccccc3)n2c1=O`, for which the INHIBITION stood at 37.3%.

On to `Cc1nnc(NC(=O)NCc2ccoc2)s1`, for which the INHIBITION was -19.9%.

With `CO[C@@H]1CC[C@H]2[C@H]1OCCN2C(=O)c1ccc(C)nc1`, the INHIBITION stood at 67%.

As to `CNC(=O)c1cn2cc(-c3ccc(F)cc3)n(CC=C(C)C)c(=O)c2n1`, the INHIBITION came out at 69.3%.

For `O=C(O)c1cc(-c2cn[nH]c2)cc(S(=O)(=O)N2CCSCC2)c1`, the INHIBITION was determined as -4.927%.

For the molecule `Cc1cc(=O)n2ncnc2n1CC(O)c1cc(Cl)ccc1Cl` (configuration not stated), the INHIBITION is recorded as 29.8%.

As for `CCc1nnc2ccc(N3CCN(S(=O)(=O)c4ccc(C)s4)CC3)nn12`, the INHIBITION came to 10.1%.

As for `CNC(=O)c1ccc2c(OC)n(C)nc2c1`, the INHIBITION is recorded as 20.7%.

Consider `CC(C)C1=NOC2(CCN(Cc3c[nH]c4ccccc34)CC2)C1`, for which the INHIBITION is given as 75.6%.

`CO[C@H]1CC[C@H]2[C@H]1OCCN2C(=O)CCOc1ccccc1`: the INHIBITION was determined as 14%.

`O=C(NCCSc1ccccc1)[C@H]1CNC[C@@H](C(=O)N2CCOCC2)C1`: the INHIBITION is recorded as -1.09%.

On to `CC(=O)N(Cc1ncc(C)o1)C1CCN(Cc2cnc(C)s2)C1` (configuration not stated), for which the INHIBITION was 14.2%.

With `CCC(CNC(=O)c1ccccc1Br)N1CCc2ccccc2C1` (configuration not stated), the INHIBITION is on record as 56.4%.

In the case of `Cc1ccc(C)c2c1NC(=O)C2CC(=O)O` (configuration not stated), the INHIBITION is -95.1%.

In the case of `Cn1ccc2ccnc(CC3CN(C(=O)c4cscn4)C3)c21`, the INHIBITION amounted to 3.91%.

With `NC(=O)CC1CCCN(c2cncc(OCc3ccccc3)n2)C1` (configuration not stated), the INHIBITION was 27.6%.

In the case of `COCCCN1CCCC1c1noc(C2CC2)n1` (configuration not stated), the INHIBITION was determined as 2.97%.

Consider `CC1=Nc2c(c(=O)[nH]n2C2CCCCC2)C(c2ccc(C(=O)O)cc2)S1` (configuration not stated), for which the INHIBITION was 36.55%.

As to `OC1CCN(CCCn2ccnc2-c2c[nH]cn2)CC1`, the INHIBITION came to -0.273%.

As to `COc1ccc(C)cc1C(=O)NC(CC(=O)O)c1cccs1` (configuration not stated), the INHIBITION is reported as 52.3%.

Take `c1cncc(CO[C@H]2CO[C@@]3(CCN(Cc4ccoc4)C3)C2)c1`: the INHIBITION amounted to -0.79%.

For `CC(C)c1noc(CCCC(=O)N2CCN(Cc3ccccn3)CC2)n1`, the INHIBITION came out at 40%.

As for `CCc1noc(C(C)N(C)CC(=O)Nc2ccc(Br)cc2C)n1` (configuration not stated), the INHIBITION was 74%.

Take `CCOc1cccc(CNc2cncc(-n3cccn3)n2)c1`: the INHIBITION was determined as 31.6%.

`Cc1nc(C2CCCN2C(=O)CCc2ccccc2)ncc1C(N)=O` (configuration not stated): the INHIBITION is on record as 18.3%.

Take `O=C(Nc1cccnc1N1CCSCC1)c1ccc2c(c1)CCC2`: the INHIBITION is 38.6%.

As to `CC(C)NC(=O)N1CCC2(CCC(=O)N2CCN(C)C)CC1`, the INHIBITION was 60.5%.

With `CCC1C=CCN1C(=O)c1cc(COc2ccccc2OC)[nH]n1` (configuration not stated), the INHIBITION was determined as -2.39%.

For the molecule `O=C(O)c1nnn(-c2ccc(C(F)(F)F)cc2)c1-c1ccncc1`, the INHIBITION is recorded as 18.4%.

Take `CN(C)c1ncc(I)c(C2CCCCN2C)n1` (configuration not stated): the INHIBITION is reported as -0.232%.

On to `CNc1nc(C)c(C(=O)N2CCC(C(O)Cc3ccccc3)CC2)s1` (configuration not stated), for which the INHIBITION worked out at 61.2%.

In the case of `CCCc1csc(-c2ccc(S(C)(=O)=O)cc2)n1`, the INHIBITION is reported as -39.1%.

In the case of `NC1CCN(S(=O)(=O)c2ccc(C(=O)N3CCSCC3)cc2)C1` (configuration not stated), the INHIBITION is listed as 2.49%.

Take `CCOC(=O)N1CCC(NCC2CCN(c3cnn(C)c(=O)c3)C2)CC1` (configuration not stated): the INHIBITION was 26.6%.

With `c1ncn(CC2CCCN(Cc3csc(-c4ccsc4)n3)C2)n1` (configuration not stated), the INHIBITION amounted to -12.2%.

Take `O=C(c1ccccc1)N1C[C@H]2CC[C@@H](C1)N(Cc1cc(F)ccc1Cl)C2`: the INHIBITION was 25%.

Take `CC(C)n1ncc2c1NC(=O)CC21C(=O)Nc2c(Cl)cc(Cl)cc21` (configuration not stated): the INHIBITION stood at -35.5%.

Consider `COc1ccc(CC(=O)NC(C)c2nc3cccnc3n2C(C)C)cc1` (configuration not stated), for which the INHIBITION is given as 90.5%.

For `CCOc1ccccc1C(C(=O)O)N(C)CC1CCOCC1` (configuration not stated), the INHIBITION is reported as 41.3%.

With `Cn1cnc2cc(C(=O)N3CCN(CCO)[C@@H]4CS(=O)(=O)C[C@@H]43)ccc21`, the INHIBITION stood at 73.6%.

Turning to `COc1ccc(CC2(CO)CCN(c3cc(C#N)ccn3)CC2)cc1`, the INHIBITION came to 1.74%.

For the molecule `CN(C)c1ncnc2c1CCN(CC1CCOCC1)CC2`, the INHIBITION amounted to 64.9%.

With `CCN(CC)Cc1nnc2sc(C(C)Oc3ccccc3)nn12` (configuration not stated), the INHIBITION was -2.93%.

Turning to `CC[C@@H](c1ccccc1)n1c(C2CC2)n[nH]c1=O`, the INHIBITION stood at 37.3%.

Turning to `COc1cc(N2CC[C@@H]3OCCN(C)[C@H]3CC2)ncn1`, the INHIBITION is 39.4%.

Consider `Cc1nn(C)c(C)c1C1COCCN1C(=O)CCc1ccccc1` (configuration not stated), for which the INHIBITION is on record as 5.7%.

With `O=C(CN1CCOC(c2ccc(Cl)s2)C1)NCc1ccco1` (configuration not stated), the INHIBITION was found to be 52.8%.

Take `Cc1ccc(CN2C[C@@H](N(C)C)[C@H]3OCCC[C@H]32)o1`: the INHIBITION is -37.9%.

In the case of `Cc1cnn(C2CCCN(C(=O)c3cccc(Cn4ccnc4)c3)C2)c1` (configuration not stated), the INHIBITION was 42.9%.

As to `Cc1cccc(OC2CCN(c3ncc(C#N)cc3Cl)CC2)n1`, the INHIBITION is reported as 12.4%.

As for `COCc1nn(C(C)C)c2c1CCN(Cc1ccccn1)C2`, the INHIBITION was -18.4%.

On to `CN(C)C1CCN(C(=O)C2SCCc3ccccc32)CC1` (configuration not stated), for which the INHIBITION was found to be 19.2%.

On to `Cc1noc([C@]23COC[C@H]2CN(C(=O)CN(C)C)C3)n1`, for which the INHIBITION is reported as 46.6%.

`CN1CCN(C2CCN(CC(O)c3ccccc3F)CC2)C1=O` (configuration not stated): the INHIBITION is 17.065%.

`COc1ccccc1OCCN(C)c1cc(C)nc(N)n1`: the INHIBITION amounted to 26.3%.

In the case of `CCN(Cc1nonc1C)C(=O)Cn1nc(C(F)(F)F)cc1C1CC1`, the INHIBITION is on record as 28.89%.

For `CC(C)N(C)C(=O)COc1ccc(-c2noc(C3CCCO3)n2)cc1` (configuration not stated), the INHIBITION is reported as -59.4%.

Consider `Cc1cc(=O)n(CC(=O)Nc2ccc(Cl)cc2)nc1C`, for which the INHIBITION came to 25%.

For `CCNC(c1ccc(Cl)cc1)c1cccnc1` (configuration not stated), the INHIBITION is 3.15%.

Turning to `C[C@@H]1CN(S(=O)(=O)c2ccc(F)cc2Cl)C[C@]1(C)O`, the INHIBITION was determined as 5.94%.

Consider `CC(C)c1nc(CN2CCN(C(=O)CN3CCOCC3)CC2)no1`, for which the INHIBITION worked out at 13.3%.

For the molecule `Cc1ccc(S(=O)(=O)NC(C)(C)CN)c(F)c1`, the INHIBITION was -21.8%.

On to `CC(C)CCc1nc(CN2CCOC(Cn3cncn3)C2)cs1` (configuration not stated), for which the INHIBITION is 36.1%.

Regarding `COCCNC(=O)Nc1cccc2c1CCN(S(C)(=O)=O)C2`, the INHIBITION is given as 65.4%.

On to `CN(C)C1CCCN(C(=O)c2cccc(-c3ncc[nH]3)c2)CC1` (configuration not stated), for which the INHIBITION is given as 12.8%.

With `CCCc1noc2ncc(C(=O)N3CCCC3c3cnn(C)c3)cc12` (configuration not stated), the INHIBITION is given as -29.1%.

As to `Cc1nc(CN(C)C2CCCN(c3cccnn3)C2)oc1C` (configuration not stated), the INHIBITION is -21.8%.
